Five compounds from PubChem BioAssay (NCATS) can be followed below.

Inconclusive results are not listed. Values without a mark were called inactive. Activity calls are given as the source filed them. Calls come from the whole dose curve; as a rule, active = well fitted curve in the direction sought with a large enough effect; inconclusive = small, poorly fitted or top-dose-only effect, or another doubt; inactive = no such curve, though single readings can be large; an effect the other way counts as inactive or inconclusive.

The target in assay [1] is ATP-dependent 6-phosphofructokinase (Trypanosoma brucei brucei) (UniProt O15648). The experiment in a line: qHTS Assay to Find Inhibitors of T. brucei phosphofructokinase: hit validation (AID 492961).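 Note: luminescence reports ADP formed as PFK phosphorylates fructose-6-phosphate with ATP; % is set by controls: 0 for no effect and ±100 for the full control effect.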 Summed up: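 ADP-Glo luminescence read-out of ADP formed by 1.25 nM PFK from 0.1 mM ATP and 0.5 mM F6P (TEA pH 8.0, 45 min, RT). Compounds titrated; activity normalized to no-enzyme and full-enzyme controls.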
Sequence of ATP-dependent 6-phosphofructokinase (Trypanosoma brucei brucei) (O15648 whole entry, looked up): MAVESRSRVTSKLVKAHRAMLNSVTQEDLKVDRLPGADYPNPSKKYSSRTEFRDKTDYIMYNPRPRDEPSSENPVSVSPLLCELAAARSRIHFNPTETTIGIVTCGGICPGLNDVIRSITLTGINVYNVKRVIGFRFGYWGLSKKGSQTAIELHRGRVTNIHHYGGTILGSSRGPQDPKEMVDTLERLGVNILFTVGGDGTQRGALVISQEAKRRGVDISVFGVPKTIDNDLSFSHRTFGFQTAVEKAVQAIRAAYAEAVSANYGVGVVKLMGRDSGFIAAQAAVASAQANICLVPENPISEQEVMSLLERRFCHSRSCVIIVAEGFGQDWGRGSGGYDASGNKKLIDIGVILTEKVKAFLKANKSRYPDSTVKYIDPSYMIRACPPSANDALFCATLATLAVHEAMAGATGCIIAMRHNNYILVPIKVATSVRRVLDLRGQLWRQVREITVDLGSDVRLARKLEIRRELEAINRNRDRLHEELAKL

A short description of assay [2]: qHTS profiling for inhibitors of Plasmodium falciparum proliferation (AID 504749).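 For activity, negative = inhibition: 0% = DMSO vehicle and full inhibition = artemisinin control.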 For all read-outs here: nearly all actives have a fitted effect of over 60% in size. Note: potency is the fitted concentration of half-maximal effect. The settings on record: P. falciparum in erythrocytes, SYBR Green DNA, 72 h; for activity, negative = inhibition: at 28.7 µM (top of the series). Summed up:
(§1)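 Three-day growth assay of blood-stage parasites in erythrocytes (0.3% parasitemia, 2.5% hematocrit) at 37 C, 5% CO2, quantified by SYBR Green DNA staining after overnight detergent lysis.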
On the technique in general: In qHTS, concentration-response curves come from the screen itself.

The next assay has as its system 3D7. The description is as above. The settings on record: P. falciparum in erythrocytes, SYBR Green DNA, 72 h; series mostly up to 28.7 µM. Summed up:
as §1

For another assay, the system named is AA1029. Described as above. The conditions noted are these: P. falciparum in erythrocytes, SYBR Green DNA, 72 h; series mostly up to 28.7 µM. Summed up:
as §1

The subject of the next assay is AS120. The description is as above. The conditions noted are these: P. falciparum in erythrocytes, SYBR Green DNA, 72 h; series mostly up to 28.7 µM. Summed up:
as §1

The next assay concerns ATS189. The description is as above. The conditions noted are these: P. falciparum in erythrocytes, SYBR Green DNA, 72 h; series mostly up to 28.7 µM. Summed up:
as §1

Another assay relates to C2A. The description is as above. The conditions noted are these: P. falciparum in erythrocytes, SYBR Green DNA, 72 h; series mostly up to 28.7 µM. Summed up: as §1
A further assay concerns CP185. The assay is described as above. The conditions noted are these: P. falciparum in erythrocytes, SYBR Green DNA, 72 h; series mostly up to 28.7 µM. Summed up:
as §1

The next assay has as its system CP191. The description is as above. The settings on record: P. falciparum in erythrocytes, SYBR Green DNA, 72 h; series mostly up to 28.7 µM. Summed up: as §1
For another assay, the system named is CP192. The assay is described as above. The settings on record: P. falciparum in erythrocytes, SYBR Green DNA, 72 h; series mostly up to 28.7 µM. Summed up: as §1
A further assay relates to CP194. The description is as above. The settings on record: P. falciparum in erythrocytes, SYBR Green DNA, 72 h; series mostly up to 28.7 µM. Summed up:
as §1

For the next assay, the system named is CP211. Described as above. The conditions noted are these: P. falciparum in erythrocytes, SYBR Green DNA, 72 h; series mostly up to 28.7 µM. Summed up: as §1
A further assay has as its system CP217. Described as above. The conditions noted are these: P. falciparum in erythrocytes, SYBR Green DNA, 72 h; series mostly up to 28.7 µM. Summed up: as §1
In the next assay the test system is CP237. Described as above. The settings on record: P. falciparum in erythrocytes, SYBR Green DNA, 72 h; series mostly up to 28.7 µM. Summed up:
as §1

Another assay concerns CP238. The assay is described as above. The settings on record: P. falciparum in erythrocytes, SYBR Green DNA, 72 h; series mostly up to 28.7 µM. Summed up:
as §1

Another assay deals with CP247. The description is as above. The settings on record: P. falciparum in erythrocytes, SYBR Green DNA, 72 h; series mostly up to 28.7 µM. Summed up:
as §1

The subject of the next assay is CP252. Described as above. The conditions noted are these: P. falciparum in erythrocytes, SYBR Green DNA, 72 h; series mostly up to 28.7 µM. Summed up: as §1
For the next assay, the system named is CP286. The assay is described as above. The conditions noted are these: P. falciparum in erythrocytes, SYBR Green DNA, 72 h; series mostly up to 28.7 µM. Summed up:
as §1

A further assay relates to Dd2. The description is as above. The settings on record: P. falciparum in erythrocytes, SYBR Green DNA, 72 h; series mostly up to 28.7 µM. Summed up:
as §1

A further assay has as its system P94_40. The assay is described as above. The settings on record: P. falciparum in erythrocytes, SYBR Green DNA, 72 h; series mostly up to 28.7 µM. Summed up: as §1

With `COc1cc2c(cc1O)CCN[C@@]21CS[C@H]2c3c(OC(C)=O)c(C)c4c(c3C(COC1=O)N1C2C2c3c(cc(C)c(OC)c3O)CC([C@@H]1O)N2C)OCO4` (stereo not given in full), the Potency entry in assay [1] was “inactive”. Besides, the Potency in assay [2] (parasite line A) is 0.9 nM (active); in assay [2] (parasite line B), 0.9 nM (active); in the assay on 3D7 it was 0.3 nM (active); with AA1029, 0.9 nM (active); with AS120, 0.9 nM (active); in the assay on ATS189, 1 nM (active). Further, the Potency in the assay with C2A is 2.8 nM (active); in the assay on CP185, 1.1 nM (active); in the assay on CP191, 1 nM (active); in the assay with CP192, 1.5 nM (active); in the assay on CP194, 1.3 nM (active); with CP211, 0.5 nM (active). The Potency with CP217 was 3.2 nM (active); with CP237 it was 0.9 nM (active); with CP238, 0.9 nM (active); in the assay with CP247, 1.1 nM (active); in the assay on CP252, 2.5 nM (active); in the assay with CP286, 0.3 nM (active). The Potency with Dd2 was 1 nM (active); with P94_40 it was 0.9 nM (active).

In the case of `C=CC1CN2CCC1CC2[C@@H](O)c1ccnc2ccc(OC)cc12` (stereo not given in full), the Potency entry in assay [1] was “inactive”. The Potency in [2] (parasite line A) is 50.1 nM (active); in assay [2] (parasite line B) it was 56.2 nM (active); in the assay with 3D7, 79.4 nM (active); with AA1029, 282 nM (active); with AS120, 398 nM (active); in the assay with ATS189 it was 316 nM (active). The Potency was 891 nM (active) with C2A; 501 nM (active) with CP185; 224 nM (active) in the assay with CP191; 757 nM (active) in the assay with CP192; 536 nM (active) in the assay on CP194; 675 nM (active) in the assay on CP211. Also, the Potency with CP217 was 501 nM (active); with CP237, 891 nM (active); with CP238 it was 891 nM (active); in the assay with CP247 it was 1000 nM (active); with CP252, 355 nM (active); in the assay with CP286, 282 nM (active). The results for the Potency in the assay with Dd2 and in the assay on P94_40 were 282 nM (active) and 251 nM (active), respectively.

For the compound `OCCN1CC(O)C(O)C(O)C1CO` (stereo not given), the Potency entry (in [1]; with 3D7; with AA1029; in the assay on AS120; in the assay with ATS189; in the assay with C2A) was “inactive” each time. For the same compound, the Potency result in the assay on CP185, with CP191, in the assay on CP192, in the assay on CP194, with CP211 and with CP217 was “inactive” throughout. For the same compound, the Potency result with CP237, with CP238, in the assay with CP247, in the assay on CP252, with CP286 and in the assay with Dd2 was “inactive” throughout. In addition, the Potency result in the assay with P94_40 was “inactive”. Besides, the activity, negative = inhibition in [2] (parasite line A) is 13.3%; in assay [2] (parasite line B), 21.3%.

For the compound `O=C1C(I)=CC(=C(c2cc(I)c(O)c(I)c2)c2ccccc2C(=O)O)C=C1I`, the Potency result (in [1]; in the assay on 3D7; with AA1029; in the assay with AS120; with ATS189; with C2A) was “inactive” each time. Besides, the Potency entry with CP185, in the assay on CP191, with CP192, in the assay on CP194, in the assay on CP211 and with CP217 was “inactive” throughout. Further, the Potency entry in the assay on CP237, in the assay with CP238, in the assay on CP247, with CP252, in the assay on CP286 and with Dd2 was “inactive” throughout. In addition, in the assay on P94_40, the Potency entry was “inactive”. For the same compound, the activity, negative = inhibition in assay [2] (parasite line A) was 1.17%; in assay [2] (parasite line B), -0.638%.

Consider `COc1cccc2c1C(=O)c1c(O)c3c(c(O)c1C2=O)C[C@@](O)(C(=O)CO)C[C@@H]3OC1CC(N)C(O)C(C)O1` (stereo not given in full), for which the Potency result in assay [1] is “inactive”. The Potency in [2] (parasite line A) is 2000 nM (active); in assay [2] (parasite line B), 3160 nM (active); in the assay on 3D7 it was 1000 nM (active); with AA1029, 2240 nM (active); in the assay with AS120 it was 2240 nM (active); in the assay with ATS189 it was 2510 nM (active). Moreover, the Potency is 2240 nM (active) with C2A; 2240 nM (active) in the assay on CP185; 2240 nM (active) with CP191; 1900 nM (active) in the assay with CP192; 4780 nM (active) in the assay with CP194; 1690 nM (active) in the assay with CP211. Further, the Potency with CP217 is 2510 nM (active); with CP237, 891 nM (active); with CP238, 2240 nM (active); with CP247, 2240 nM (active); in the assay on CP252 it was 2510 nM (active); in the assay with CP286, 398 nM (active). For the same compound, the Potency was 1260 nM (active) with Dd2 and 2000 nM (active) in the assay with P94_40.
